From PubChem BioAssay (NCI) come the findings set out here.

About 83,000 compounds went through this panel and 20% of them were active in at least one assay; those are over-represented in the sample as a whole.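 Plates (96-well) were seeded with cells, treated with compound at one concentration, and incubated for 48 hours before percent growth was determined.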 Values without a mark were called inactive. Calls of active or inactive are those of the source. Rule for the calls: active = growth percent below 10; inactive = the rest.

Holding throughout (test): NCI-60 one-dose screen, 48 h (100 = growth as untreated, 0 = no growth, -100 = all killed)
Common to all, as to details: 10 µM unless noted

Experiment [1] deals with SK-MEL-2 melanoma.
The test system of experiment [2] is EKVX NSCLC.
Experiment [3] concerns UO-31 renal.
Experiment [4] concerns TK-10 renal.
Experiment [5] relates to ACHN renal.
Experiment [6] deals with CAKI-1 renal.
In experiment [7] the test system is A498 renal.
Experiment [8] relates to CCRF-CEM leukemia.
Experiment [9] deals with MOLT-4 leukemia.

Regarding `CCN(CC)CCCNc1cccc2c(SCc3ccccc3)ccnc12`, the growth in experiment [1] is 114%; in [2] it was 63.5%; in experiment [3], -9.99% (active); in experiment [4] it was 63.7%; in experiment [5] it was 102%; in experiment [6], 58.8%. For the same compound, the growth in experiment [7] is 75.7%; in [8] it was -26.1% (active); in [9], -24.2% (active).

As for `O=C(Nc1cccc2c1C(=O)c1cccc(Nc3cccc4c3C(=O)c3cccc(NC(=O)c5ccccc5)c3C4=O)c1C2=O)c1ccccc1`, the growth was 109% in experiment [1]; 125% in experiment [2]; 86.3% in experiment [3]; 108% in [4]; 104% in experiment [5]; 99.1% in [6]. Further, the growth is 121% in experiment [7], 89.5% in experiment [8] and 104% in experiment [9].

With `CCc1ccc(C(c2ccc(CC)cc2)C(Cl)(Cl)CCl)cc1`, the growth in [1] was 94.2%; in experiment [2], 95.8%; in [3], 84.1%; in experiment [4] it was 109%; in [5], 97.6%; in experiment [6], 96.6%. Further, the growth in experiment [7] was 81.7%; in experiment [8] it was 114%; in experiment [9], 84.4%.
